Source: PubChem BioAssay
In the library only some 11% were active in any assay of this set; here they are far more common.
IL-1B inflam inh: blocks inflammasome-driven IL-1 beta release; THP-1 LPS/ATP IL-1B secretion, AlphaLISA, 16 h; stronger effect = lower value; activity change, % at 57.5 µM; actives 4.7% (n = 360,000); in the data active means activity change below about -50%; inconclusive means mostly about -30% to -49%; further: on the % scale 0 is the no-effect control and ±100 the full control effect
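Secreted IL-1B measured by AlphaLISA bead assay after 16 h compound exposure of THP-1 cells; compounds (final up to 57.5 uM) added 1 h before LPS (250 ng/mL) and ATP (1.25 mM) stimulation; lower signal means less secretion.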
SW480 rerep: induces DNA re-replication in SW480 colon adenocarcinoma cells. SW480 DNA re-replication, Hoechst DNA content imaging, 48 h. Potency, µM (titrated, usually from 46.1 µM), for the others: at the top dose re-replication activation, actives largely listed as activators. actives 1.8% (n = 340,000); further: potency means the concentration at half of the fitted maximal effect; % of control where 0% means no effect; nearly all actives have a fitted effect of over 55% in size
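Treated cells incubate 48 hr (37 C, 5% CO2), are stained 40 min with Hoechst, and nuclear fluorescence is enumerated; a rise in nuclei with high DNA signal marks re-replication.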
MCF10A rereplic: DNA re-replication induction in MCF 10a cells; MCF 10A DNA re-replication, Hoechst nuclear intensity, 48 h; Potency, µM (titrated, usually from 46.1 µM), for inactives: top-dose activity, positive = re-replication, most hits filed as activators; actives 2.9% (n = 350,000); AID 624296; further: potency means the concentration at half of the fitted maximal effect; % of control where 0% means no effect; nearly all actives have a fitted effect of over 50% in size
VP16 counter: inhibits Gal4-VP16 luciferase reporter, ROR gamma counter-screen | Potency, µM (top dose mostly 53.6 µM), without a hit: at the top dose activity, negative = inhibition, usual class: inhibitors | actives 3.5% (n = 310,000) | AID 2546 | Drosophila S2 Gal4-VP16 UAS-luciferase, luminescence, 20 h;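 further: Gal4-VP16 expression switched on by copper sulfate through the metallothionein promoter; potency means the concentration at half of the fitted maximal effect; on the % scale 0 is the no-effect control and ±100 the full control effect; nearly all actives have a fitted effect of over 50% in size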
RORg inh: blocks mouse ROR gamma transcriptional activity; Drosophila S2 Gal4-RORgamma UAS-luciferase reporter, 20 h; AID 2551; actives 5.4% (n = 310,000); Potency, µM (titrated, usually from 53.6 µM), without a hit: at the highest dose activity change, negative = inhibition, actives largely listed as inhibitors; further: potency means the concentration at half of the fitted maximal effect; on the % scale 0 is the no-effect control and ±100 the full control effect; nearly all actives have a fitted effect of over 60% in size
Target sequence (P51450 whole entry, looked up, the tested form may be a part): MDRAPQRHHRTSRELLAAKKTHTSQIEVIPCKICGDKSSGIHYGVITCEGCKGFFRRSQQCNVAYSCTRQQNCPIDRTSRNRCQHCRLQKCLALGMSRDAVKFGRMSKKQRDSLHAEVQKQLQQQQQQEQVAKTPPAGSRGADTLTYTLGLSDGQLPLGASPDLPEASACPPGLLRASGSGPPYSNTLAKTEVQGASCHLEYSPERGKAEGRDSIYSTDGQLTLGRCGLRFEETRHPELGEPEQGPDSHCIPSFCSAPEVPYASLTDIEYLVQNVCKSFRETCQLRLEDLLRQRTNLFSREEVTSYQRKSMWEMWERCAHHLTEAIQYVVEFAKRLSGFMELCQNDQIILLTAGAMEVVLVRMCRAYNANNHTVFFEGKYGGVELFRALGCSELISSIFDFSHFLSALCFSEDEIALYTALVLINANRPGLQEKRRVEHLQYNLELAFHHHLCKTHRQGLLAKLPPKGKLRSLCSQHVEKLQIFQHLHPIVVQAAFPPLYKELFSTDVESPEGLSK
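ROR gamma transcriptional activity was tracked as Gal4-UAS luciferase output in stably transfected Drosophila Schneider cells, with compound added 1 hr before 700 uM copper sulfate induction and a 20 hr ambient-temperature incubation.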
Active calls of the source: *; [ ] = another dose, or the depositor's remark. Unless noted, the call rests on the fitted dose curve; in most records, active means well fitted curve in the direction sought with a large enough effect; inconclusive means small, poorly fitted or top-dose-only effect, or another doubt; inactive means no such curve, though single readings can be large; an effect the other way counts as inactive or inconclusive.

What do the screens show for `COc1ccc(-c2ccc(CN3C(C(C)C)C(=O)N(Cc4cn(CCC5OCCO5)nn4)CCS3(=O)=O)cc2)cc1` (stereo not given)?
IL-1B inflam inh: 13

How did CNc1ccc(C(=O)OCC(=O)NCc2ccc3c(c2)OCO3)cc1[N+](=O)[O-] do in these assays?
IL-1B inflam inh: 6; SW480 rerep: -15%; MCF10A rereplic: 23%

How did Cc1nn(C)cc1C1Nc2ccccc2C(=O)N1O (stereo not given) do in these assays?
IL-1B inflam inh: -10; SW480 rerep: 2%; MCF10A rereplic: 0%; VP16 counter: 2%; RORg inh: inconclusive

How did Cn1c(SCC(=O)N/N=C/C=C\c2ccco2)nc2ccccc21 do in these assays?
IL-1B inflam inh: inconclusive; SW480 rerep: 2%; MCF10A rereplic: 11%; VP16 counter: inconclusive; RORg inh: 0.4µM*

How did COc1ccc(C2=NN(C(=O)CSc3ncccn3)C(c3ccc(C)cc3)C2)cc1 (stereo not given) do in these assays?
IL-1B inflam inh: -1; SW480 rerep: inconclusive; MCF10A rereplic: inconclusive; VP16 counter: -21%; RORg inh: 39%

What do the screens show for `CCOc1ccc(OCc2ccc(C(=O)N3CCCC3)o2)cc1`?
IL-1B inflam inh: 2; SW480 rerep: -2%; MCF10A rereplic: 81%; VP16 counter: -30%; RORg inh: 2.5µM*

What do the screens show for `COc1cccc([C@@H]2Oc3ccc(Br)cc3C[C@H]2OC(=O)N[C@H](C)C2CCCCC2)c1`?
VP16 counter: -6%; RORg inh: -33%

Results for CCCNC(=O)C1(C)CCN1C(=O)Cc1ccc(C(C)(C)C)cc1 (stereo not given) ?
IL-1B inflam inh: 42

How did CC(C)(C)OC(=O)N1C2C=CC1C1=COCCN1C2=O (stereo not given) do in these assays?
VP16 counter: 1%; RORg inh: 31%

Results for O=C(N/N=C/c1cn(-c2ccccc2)nc1-c1cc2ccccc2o1)c1c[nH]c2ccccc12 ?
IL-1B inflam inh: -60*; SW480 rerep: 29%; MCF10A rereplic: 2%; VP16 counter: -1%; RORg inh: inconclusive

What do the screens show for `COc1cc(/C=C2\CC/C(=C\c3cc(OC)c(OC)c(OC)c3)C2=O)cc(OC)c1OC`?
IL-1B inflam inh: -60*; SW480 rerep: inconclusive; MCF10A rereplic: 5.8µM*; VP16 counter: -7%; RORg inh: 15%

Results for CCCC1=NN2C(=N)/C(=C\c3cc(C)n(-c4cccc(C)c4)c3C)C(=O)N=C2S1 ?
IL-1B inflam inh: -17; SW480 rerep: -3%; MCF10A rereplic: inconclusive; VP16 counter: inconclusive; RORg inh: inconclusive

What do the screens show for `CC1(C)CC(=O)C(C(c2ccc(Br)cc2)C2C(=O)CC(C)(C)CC2=O)C(=O)C1`?
IL-1B inflam inh: 24; SW480 rerep: -7%; MCF10A rereplic: 10%; VP16 counter: -1%; RORg inh: -7%

What do the screens show for `O=C1C(=NO)CCc2ccccc21`?
IL-1B inflam inh: -78*; SW480 rerep: 21µM*; MCF10A rereplic: 20%

What do the screens show for `O=c1[nH]cc(N=Cc2cc(Cl)cc(Cl)c2O)c(=O)[nH]1`?
IL-1B inflam inh: -4; SW480 rerep: -10%; MCF10A rereplic: 1%; VP16 counter: 13µM*; RORg inh: 11µM*

Results for CC(O)[C@H]1CNCCN1CCc1cccc(F)c1 (stereo not given in full) ?
IL-1B inflam inh: 19; SW480 rerep: -36%; MCF10A rereplic: -1%

Results for Nn1c(SCC(=O)Nc2nc3ccccc3s2)nncc1=O ?
IL-1B inflam inh: 11; SW480 rerep: 2%; MCF10A rereplic: 9%; VP16 counter: -2%; RORg inh: 32µM*

How did O=C(NN1C(=O)c2cc(Br)ccc2NC1c1cc(Br)cc(Br)c1O)c1ccncc1 (stereo not given) do in these assays?
IL-1B inflam inh: 70; SW480 rerep: inconclusive; MCF10A rereplic: inconclusive; VP16 counter: 7.9µM*; RORg inh: 5µM*

Results for OC(c1ccc(-c2ccccc2)cc1)c1ncc(-c2cccc(F)c2)[nH]1 (stereo not given) ?
IL-1B inflam inh: -8

How did CCc1nnc(N/N=C/c2cccs2)n1N do in these assays?
IL-1B inflam inh: 0; SW480 rerep: 23µM*; MCF10A rereplic: inconclusive; VP16 counter: 13µM*; RORg inh: inconclusive

What do the screens show for `Cn1cnc([N+](=O)[O-])c1S(=O)(=O)c1ccc(Cl)cc1`?
IL-1B inflam inh: -138*; SW480 rerep: inconclusive; MCF10A rereplic: 9.2µM*; VP16 counter: 5µM*; RORg inh: 3.5µM*

What do the screens show for `N#CCCn1cc(C(=O)Nc2cccc(C(=O)O)c2)c(-c2ccc(Cl)cc2)n1`?
IL-1B inflam inh: 0; SW480 rerep: 4.1µM*; MCF10A rereplic: 4%; VP16 counter: 0%; RORg inh: 34%

Results for O=c1[nH]c(=O)n(Cc2ccco2)c2c1C(C(F)(F)F)(C(F)(F)F)N=C(CCC1CCCCC1)N2 ?
IL-1B inflam inh: -8; SW480 rerep: 3%; MCF10A rereplic: 2%; VP16 counter: inconclusive; RORg inh: -7%

How did O=c1[nH]nnc2c1cnn2-c1ccccc1 do in these assays?
IL-1B inflam inh: 10; SW480 rerep: 2%; MCF10A rereplic: -1%

Results for Cn1c(N=NC(=O)c2ccccc2)c(O)c2ccccc21 ?
IL-1B inflam inh: -11; SW480 rerep: -6%; MCF10A rereplic: 14%; VP16 counter: inconclusive; RORg inh: 8.9µM*

Results for CCCc1nnc(SCC(=O)NC2CCCC2)n1CCOC ?
IL-1B inflam inh: 17; SW480 rerep: -1%; MCF10A rereplic: 3%; VP16 counter: -9%; RORg inh: -1%

How did COc1ccc(OC)c(C2NC(=O)NC(C)=C2C(=O)OCc2ccccc2)c1 (stereo not given) do in these assays?
IL-1B inflam inh: -8; SW480 rerep: -6%; MCF10A rereplic: 9%; VP16 counter: -10%; RORg inh: 2%

How did O=C(N/N=C/c1ccc2c(c1)OCO2)c1ccc2c(c1)OCO2 do in these assays?
IL-1B inflam inh: -14; SW480 rerep: -7%; MCF10A rereplic: 4%; VP16 counter: 11%; RORg inh: -33%

Results for Cn1c2c(c(=O)n(C)c1=O)C(c1ccc(F)cc1)C(C#N)=C(N)O2 (stereo not given) ?
IL-1B inflam inh: -69*; SW480 rerep: -3%; MCF10A rereplic: 0%; VP16 counter: 0%; RORg inh: 23%

What do the screens show for `COc1cc(SC)ccc1C(=O)Nc1nc2ccccc2[nH]1`?
IL-1B inflam inh: 47; SW480 rerep: -2%; MCF10A rereplic: 10%; VP16 counter: 0.32µM*; RORg inh: 0.1µM*
